Source: PubChem BioAssay (NCATS)
Values without a mark were called inactive. Results filed as inconclusive are left out. Calls of active or inactive are those of the source. Unless noted, calls follow the shape of the dose curve; as a rule, active = well fitted curve in either direction with a large enough effect (not every such curve was filed as active); inconclusive = small, poorly fitted or top-dose-only effect, or another doubt; inactive = flat fitted curve, though single readings scatter.

Legend:
[1] = target: Lysosomal acid glucosylceramidase (Homo sapiens) (UniProt P04062); assay: Glucocerebrosidase-p2 (AID 348; in the data active = potency below about 10 µM; also: potency is read from the fitted curve at half-maximal effect); settings: purified GBA, blue fluorogenic substrate, 40 min
Sequence of Lysosomal acid glucosylceramidase (Homo sapiens) (P04062 whole entry, looked up): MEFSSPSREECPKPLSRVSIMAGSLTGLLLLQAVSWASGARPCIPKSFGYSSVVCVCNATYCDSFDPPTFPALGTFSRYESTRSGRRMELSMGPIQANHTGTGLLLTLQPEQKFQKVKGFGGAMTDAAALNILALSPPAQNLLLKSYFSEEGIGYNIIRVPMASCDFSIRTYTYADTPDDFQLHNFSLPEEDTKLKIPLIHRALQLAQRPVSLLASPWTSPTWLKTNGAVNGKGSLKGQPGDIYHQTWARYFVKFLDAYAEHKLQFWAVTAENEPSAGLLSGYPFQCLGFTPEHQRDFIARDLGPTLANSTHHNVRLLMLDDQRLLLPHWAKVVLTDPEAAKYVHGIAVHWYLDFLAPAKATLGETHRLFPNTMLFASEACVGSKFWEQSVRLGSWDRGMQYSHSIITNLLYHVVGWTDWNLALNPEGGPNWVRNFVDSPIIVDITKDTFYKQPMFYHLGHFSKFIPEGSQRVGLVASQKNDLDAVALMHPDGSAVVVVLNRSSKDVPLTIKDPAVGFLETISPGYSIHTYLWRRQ
How it was run: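 Normal human glucocerebrosidase (0.2 nM) with blue fluorogenic substrate (80 uM final) in citrate/phosphate pH 5.9 with 10mM sodium taurocholate, 0.01% tween-20; 40 min RT, NaOH/glycine stop; fluorescence Ex 365/Em 440; AC50 from a titration from 0.6 nM upwards.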

[2] = AP1 Signaling Pathway (AID 357); settings: ME-180 AP-1-bla reporter, EGF-induced, beta-lactamase ratio, 5 h; at 7.69 µM (top of the series) unless noted;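 also: ME-180 reporter cells stimulated with EGF at its EC50 level; % is scaled to controls: 0 for no effect and ±100 for the full control effect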
How it was run: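 Cells are seeded overnight, exposed to compound titrations and an EC50 level of EGF for 5 hours at 37 °C, then loaded with CCF4 dye for 2.5 hours. Beta-lactamase activity under the AP-1 element is read as a blue/green ratio.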

[3] = NFAT Signaling Pathway (AID 444); settings: Jurkat NFAT-bla M1, carbachol, beta-lactamase ratio, 5 h; at 7.69 µM (top of the series) unless noted;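 also: carbachol stimulus at about its EC50 of 1 µM final; % is scaled to controls: 0 for no effect and ±100 for the full control effect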
How it was run: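 Jurkat cells carrying an NFAT-driven β-lactamase reporter and co-transfected muscarinic M1 receptor were treated with compound plus carbachol (1 uM final, an EC50 level) for 5 h at 37 °C. CCF4 loading followed for 1 h at RT; 460/530 nm ratio gave %activity.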

[4] = Stat Signaling Pathway (AID 446); settings: ME-180 (cervical carcinoma) SIE beta-lactamase reporter, IL-6 stimulated, 5 h; at 7.69 µM (top of the series) unless noted;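 also: ME-180 cervical cancer cells given 40 pM IL-6 alongside compound; SIE-controlled beta-lactamase reporter measured as 460/530 nm FRET emission ratio; % is scaled to controls: 0 for no effect and ±100 for the full control effect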
How it was run: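 Compound effects on IL-6-induced STAT reporter activity were measured in ME-180 cells. After overnight culture, cells were co-treated with 40 pM IL-6 for 5 hrs before beta-lactamase substrate loading at room temperature.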

[5] = target: Glucocorticoid receptor (Homo sapiens) (UniProt P04150); assay: GR-GFP Redistribution (AID 450;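 active = compounds whose dose series gives a full or clear partial fitted curve of increased nuclear translocation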; also: potency is read from the fitted curve at half-maximal effect); settings: U2OS GR-GFP nuclear translocation, laser cytometry, 2 h
Sequence of Glucocorticoid receptor (Homo sapiens) (P04150 whole entry, looked up, the tested form may be a part): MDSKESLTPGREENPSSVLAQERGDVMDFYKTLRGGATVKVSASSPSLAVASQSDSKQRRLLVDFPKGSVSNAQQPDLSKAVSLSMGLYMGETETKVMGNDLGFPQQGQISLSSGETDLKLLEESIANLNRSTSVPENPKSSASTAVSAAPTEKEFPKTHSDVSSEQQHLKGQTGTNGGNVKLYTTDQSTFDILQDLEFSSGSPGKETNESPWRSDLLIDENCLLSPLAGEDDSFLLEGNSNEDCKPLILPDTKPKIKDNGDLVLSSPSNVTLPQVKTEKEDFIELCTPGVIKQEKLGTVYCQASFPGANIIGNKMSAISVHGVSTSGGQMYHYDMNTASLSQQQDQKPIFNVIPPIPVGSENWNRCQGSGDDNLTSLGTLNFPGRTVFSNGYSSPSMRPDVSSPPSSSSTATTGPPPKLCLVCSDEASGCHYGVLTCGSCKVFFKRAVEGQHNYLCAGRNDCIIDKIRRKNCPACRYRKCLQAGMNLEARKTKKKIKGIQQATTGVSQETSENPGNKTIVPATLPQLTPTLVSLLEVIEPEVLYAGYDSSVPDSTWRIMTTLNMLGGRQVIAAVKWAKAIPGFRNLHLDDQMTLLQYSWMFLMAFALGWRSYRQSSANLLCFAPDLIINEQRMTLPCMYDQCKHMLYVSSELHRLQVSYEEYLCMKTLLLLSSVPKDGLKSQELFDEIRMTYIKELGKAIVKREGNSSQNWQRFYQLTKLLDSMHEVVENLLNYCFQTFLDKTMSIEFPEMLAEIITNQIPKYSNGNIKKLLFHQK

[6] = target: Glucocorticoid receptor (Homo sapiens) (UniProt P04150); assay: GR-EFC Redistribution (AID 451; calls by dose curve; also: potency is read from the fitted curve at half-maximal effect); settings: CHO-K1 GR-EFC translocation, beta-gal luminescence, 2 h
How it was run: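 CHO-K1 cells stably expressing nuclear-localized β-gal enzyme acceptor and GR fused C-terminally to the enzyme donor fragment; ligand-driven nuclear translocation restores β-gal by complementation. Compounds titrated up to 46 uM final, 2 h at 37 °C; luminescence read.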

[7] = target: Cytochrome P450 1A2 (Homo sapiens) (UniProt P05177); assay: p450-cyp1a2 (AID 410; calls by dose curve; also: potency is read from the fitted curve at half-maximal effect); settings: recombinant CYP1A2, luciferin-ME demethylation, luminescence; series mostly up to 11.4 µM
Sequence of Cytochrome P450 1A2 (Homo sapiens) (P05177 whole entry, looked up): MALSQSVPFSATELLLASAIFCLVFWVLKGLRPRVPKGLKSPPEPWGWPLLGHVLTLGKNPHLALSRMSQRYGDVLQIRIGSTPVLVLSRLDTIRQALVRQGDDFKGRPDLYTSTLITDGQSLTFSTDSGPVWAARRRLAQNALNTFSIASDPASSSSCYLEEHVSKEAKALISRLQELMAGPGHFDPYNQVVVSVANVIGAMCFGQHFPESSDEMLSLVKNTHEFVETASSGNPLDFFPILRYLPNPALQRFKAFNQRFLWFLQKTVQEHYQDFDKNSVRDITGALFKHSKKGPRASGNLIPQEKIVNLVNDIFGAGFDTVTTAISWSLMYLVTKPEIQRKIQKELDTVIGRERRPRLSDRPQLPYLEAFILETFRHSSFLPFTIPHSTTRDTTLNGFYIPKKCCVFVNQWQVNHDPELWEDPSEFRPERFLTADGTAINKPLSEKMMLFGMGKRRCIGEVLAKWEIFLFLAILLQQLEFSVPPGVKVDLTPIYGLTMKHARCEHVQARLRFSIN
How it was run: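 Read-out is luminescence from luciferin produced by CYP1A2 demethylation of Luciferin-ME (100uM, at Km). Detection reagent stopped the 60 min NADPH-dependent reaction; signals were normalized to 57 uM furafylline.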

[8] = target: Mitogen-activated protein kinase 10 (Mus musculus) (UniProt Q61831); assay: JNK3 AlphaScreen Assay (AID 530); settings: JNK3 lysate, c-Jun phosphorylation; series mostly up to 11.4 µM;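 also: kinase came from lysate of stimulated human HepG2 cells; signal reports phosphorylation of biotinylated GST-cJun 1-79 at Ser73 with 10 µM ATP; % is scaled to controls: 0 for no effect and ±100 for the full control effect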
How it was run: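 Biotinylated GST-cJun(1-79) served as substrate for JNK3 in HepG2 lysates stimulated with IL-1beta and TNF-alpha. ATP was 10 uM final, pH 7.6. Ser73 phosphorylation was quantified by AlphaScreen (680 nm excitation).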

[9] = target: 3',5'-cyclic-AMP phosphodiesterase 4B (Homo sapiens) (UniProt Q07343); assay: qHTS Assay for Inhibitors of PDE-IV (AID 607; active = well fitted activation curve with a large enough effect in the main read-out, with a control signal flat, not every such curve was filed as active; also: % of control where 0% means no effect); settings: HEK293 ACTOne CNG channel cells, membrane potential fluorescence; series mostly up to 22.9 µM
Sequence of 3',5'-cyclic-AMP phosphodiesterase 4B (Homo sapiens) (Q07343 whole entry, looked up): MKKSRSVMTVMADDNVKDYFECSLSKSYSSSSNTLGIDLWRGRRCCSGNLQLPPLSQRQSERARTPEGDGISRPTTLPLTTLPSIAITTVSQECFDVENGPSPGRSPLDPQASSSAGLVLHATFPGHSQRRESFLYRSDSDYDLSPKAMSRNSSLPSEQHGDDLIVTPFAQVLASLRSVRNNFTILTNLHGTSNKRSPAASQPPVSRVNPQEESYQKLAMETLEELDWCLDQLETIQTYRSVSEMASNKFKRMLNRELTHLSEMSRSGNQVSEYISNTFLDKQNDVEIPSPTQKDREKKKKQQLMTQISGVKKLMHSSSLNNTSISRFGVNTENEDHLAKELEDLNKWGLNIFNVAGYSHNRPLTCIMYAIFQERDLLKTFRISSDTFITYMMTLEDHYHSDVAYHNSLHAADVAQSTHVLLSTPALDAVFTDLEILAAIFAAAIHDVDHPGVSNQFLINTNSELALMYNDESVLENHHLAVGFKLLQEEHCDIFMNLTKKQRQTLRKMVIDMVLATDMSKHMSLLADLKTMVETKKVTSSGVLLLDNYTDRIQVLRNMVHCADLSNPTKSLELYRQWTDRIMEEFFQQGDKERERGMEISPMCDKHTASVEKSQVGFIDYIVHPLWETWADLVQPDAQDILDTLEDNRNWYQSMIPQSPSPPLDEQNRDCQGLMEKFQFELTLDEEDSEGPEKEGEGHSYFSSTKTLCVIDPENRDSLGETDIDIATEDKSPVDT
How it was run: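 ACTOne HEK293 cells carry a modified cAMP-gated CNG channel and express endogenous PDE4; plated 1000 cells/well, compounds up to 22.9 uM final. Membrane-potential dye fluorescence (ex 535/em 590) was read; parental cells received 10 uM forskolin + 100 uM RO 20-1724.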

[10] = target: Cytochrome P450 3A4 (Homo sapiens) (UniProt P08684); assay: qHTS Assay for Inhibitors and Substrates of Cytochrome P450 3A4 (AID 884; active = well fitted inhibition curve with a large enough effect; also: % is scaled to controls: 0 for no effect and ±100 for the full control effect; nearly all actives have a fitted effect of over 50% in size); settings: recombinant CYP3A4, Luciferin-PPXE luminescence; series mostly up to 57.1 µM
Sequence of Cytochrome P450 3A4 (Homo sapiens) (P08684 whole entry, looked up): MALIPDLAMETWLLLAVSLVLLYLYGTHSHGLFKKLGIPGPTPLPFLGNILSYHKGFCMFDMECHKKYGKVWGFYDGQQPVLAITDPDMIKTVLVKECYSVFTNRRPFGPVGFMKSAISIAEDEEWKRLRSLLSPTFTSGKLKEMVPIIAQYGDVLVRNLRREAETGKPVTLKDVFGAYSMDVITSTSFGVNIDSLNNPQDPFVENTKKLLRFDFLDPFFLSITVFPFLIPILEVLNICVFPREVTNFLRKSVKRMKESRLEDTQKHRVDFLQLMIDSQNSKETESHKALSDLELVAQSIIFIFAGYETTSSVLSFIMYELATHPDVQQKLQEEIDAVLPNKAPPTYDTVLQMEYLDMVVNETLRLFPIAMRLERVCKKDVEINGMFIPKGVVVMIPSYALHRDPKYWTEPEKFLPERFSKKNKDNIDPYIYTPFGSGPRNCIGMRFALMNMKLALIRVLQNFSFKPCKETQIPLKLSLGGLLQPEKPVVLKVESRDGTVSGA
How it was run: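 Luminescent readout of luciferin produced by CYP3A4 (20 nM) dealkylation of Luciferin-PPXE, 25 uM (its KM). NADPH-driven reaction ran 60 min at RT after 10 min compound preincubation; data scaled to 57 uM ketoconazole as 100% inhibition.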

[11] = target: Cytochrome P450 2D6 (Homo sapiens) (UniProt P10635); assay: qHTS Assay for Inhibitors and Substrates of Cytochrome P450 2D6 (AID 891; active = well fitted inhibition curve with a large enough effect;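 also: luciferin methyl ether substrate demethylated by CYP2D6 with NADPH regeneration; % is scaled to controls: 0 for no effect and ±100 for the full control effect; nearly all actives have a fitted effect of over 60% in size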); settings: recombinant CYP2D6, luciferin-ME EGE luminescence; series mostly up to 11.4 µM
Sequence of Cytochrome P450 2D6 (Homo sapiens) (P10635 whole entry, looked up): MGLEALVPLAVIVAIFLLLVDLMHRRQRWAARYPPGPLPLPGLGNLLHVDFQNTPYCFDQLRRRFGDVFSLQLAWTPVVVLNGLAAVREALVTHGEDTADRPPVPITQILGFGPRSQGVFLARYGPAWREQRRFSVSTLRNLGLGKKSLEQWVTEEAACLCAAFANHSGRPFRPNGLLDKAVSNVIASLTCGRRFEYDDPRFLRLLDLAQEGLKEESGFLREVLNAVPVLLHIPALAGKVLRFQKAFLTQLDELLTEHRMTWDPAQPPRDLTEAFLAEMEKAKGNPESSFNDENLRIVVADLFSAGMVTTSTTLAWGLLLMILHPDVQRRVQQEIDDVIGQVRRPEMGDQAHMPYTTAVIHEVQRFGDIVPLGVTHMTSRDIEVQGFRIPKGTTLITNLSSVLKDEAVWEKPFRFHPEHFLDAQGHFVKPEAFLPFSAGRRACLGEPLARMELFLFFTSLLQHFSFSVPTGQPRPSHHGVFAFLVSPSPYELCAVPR
How it was run: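 Luminescent read-out of luciferin formed by 5 nM human CYP2D6 demethylating 30 uM Luciferin-ME EGE (Km level) over 60 min at room temperature after NADPH regeneration addition. Data normalized to full inhibition by 1.43 uM quinidine.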

[12] = target: Cytochrome P450 2C19 (Homo sapiens) (UniProt P33261); assay: qHTS Assay for Inhibitors and Substrates of Cytochrome P450 2C19 (AID 899; active = well fitted inhibition curve with a large enough effect; also: % is scaled to controls: 0 for no effect and ±100 for the full control effect; nearly all actives have a fitted effect of over 60% in size); settings: recombinant CYP2C19, luciferin-H EGE luminescence; series mostly up to 11.4 µM
Sequence of Cytochrome P450 2C19 (Homo sapiens) (P33261 whole entry, looked up): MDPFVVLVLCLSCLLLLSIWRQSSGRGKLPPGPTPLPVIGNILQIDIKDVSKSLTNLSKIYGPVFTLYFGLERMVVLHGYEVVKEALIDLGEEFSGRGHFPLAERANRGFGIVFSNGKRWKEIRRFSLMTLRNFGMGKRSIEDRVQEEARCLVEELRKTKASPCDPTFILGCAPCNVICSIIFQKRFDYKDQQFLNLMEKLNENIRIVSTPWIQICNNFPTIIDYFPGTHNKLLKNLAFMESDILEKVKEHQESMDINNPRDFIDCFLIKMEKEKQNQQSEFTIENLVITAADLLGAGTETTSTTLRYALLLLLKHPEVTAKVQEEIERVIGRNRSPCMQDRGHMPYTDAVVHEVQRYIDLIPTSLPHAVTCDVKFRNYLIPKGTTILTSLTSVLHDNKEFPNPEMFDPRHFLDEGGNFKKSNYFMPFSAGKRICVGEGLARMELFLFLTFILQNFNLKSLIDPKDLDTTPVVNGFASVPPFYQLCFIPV
How it was run: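 NADPH-dependent conversion of Luciferin-H EGE (10uM, at KM) by 5nM enzyme in 50mM KPO4, 60 min at 37C following 10 min compound preincubation. Stopped with luciferin detection buffer; luminescence read after 20 min.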

Structure (SMILES): O=C(O)Cc1[nH]cnc1C(=O)O
- Potency [1]: > 11.4 µM
- activity change, negative = inhibition [2]: -11%
- activity change, negative = inhibition [3]: 7.88%
- activity, negative = inhibition [4]: -3.92%
- Potency [5]: > 46 µM
- Potency [6]: > 9.22 µM

Structure (SMILES): CSc1ncnc2c1ncn2CC(=O)[C@H]1CC[C@H]2[C@H]3CCC4=CC(=O)CC[C@@]4(C)[C@@H]3CC[C@@]12C
- Potency [1]: > 11.4 µM
- activity change, negative = inhibition [2]: -21.5%
- Potency [7]: 3.98 µM (active)
- Potency [6]: > 9.22 µM
- Potency [8]: inactive
- Potency [9]: inactive
- activity change, negative = inhibition [10]: -20.1% [at 11.4 µM]
- Potency [11]: inactive
- Potency [12]: inactive

Structure (SMILES): NCCOC[C@H](N)C(=O)O
- Potency [1]: > 11.4 µM
- activity change, negative = inhibition [2]: 3.26%
- activity change, negative = inhibition [3]: 11.6%
- activity, negative = inhibition [4]: -1.46%
- Potency [5]: > 46 µM
- Potency [6]: > 9.22 µM
- Potency [8]: inactive
- Potency [9]: inactive

Structure (SMILES): O=c1c2ccccc2c2ccccc2c(=O)n1-c1cc2c3ccccc3ccc2c2ccccc12
- Potency [1]: > 11.4 µM
- activity change, negative = inhibition [2]: 13.5%
- activity change, negative = inhibition [3]: 2.31%
- activity, negative = inhibition [4]: -7.32%
- Potency [5]: > 46 µM
- Potency [6]: > 9.22 µM
- Potency [8]: inactive
- Potency [9]: inactive

Structure (SMILES): NCCC1([N+](=O)[O-])CCNCC1
- Potency [1]: > 11.4 µM
- activity change, negative = inhibition [2]: 2%
- activity change, negative = inhibition [3]: 12.9%
- activity, negative = inhibition [4]: -18.7%
- Potency [5]: > 46 µM
- Potency [6]: > 9.22 µM
- Potency [8]: inactive
- Potency [9]: inactive

Structure (SMILES): Nc1nc(-c2ccccc2)c(CC(=O)O)s1
- Potency [1]: > 11.4 µM
- activity change, negative = inhibition [2]: 0.597%
- activity change, negative = inhibition [3]: 18.8%
- activity, negative = inhibition [4]: 0.225%
- Potency [5]: > 46 µM
- Potency [6]: > 9.22 µM
- Potency [8]: inactive
- Potency [9]: inactive

Structure (SMILES): N=C(N)SCCON1C(=O)c2ccccc2C1=O
- Potency [1]: > 11.4 µM
- activity change, negative = inhibition [2]: 5.96%
- activity change, negative = inhibition [3]: -3.83%
- activity, negative = inhibition [4]: -5.8%
- Potency [5]: > 46 µM
- Potency [6]: > 9.22 µM
- Potency [8]: inactive
- Potency [9]: inactive

Structure (SMILES): CC(C)(C)n1nc(C2CC2)cc1NC(=O)Nc1ccc(Cl)cc1
- Potency [1]: > 11.4 µM
- activity change, negative = inhibition [2]: -5.76%
- activity change, negative = inhibition [3]: 8.66%
- activity, negative = inhibition [4]: -5.8%
- Potency [5]: > 46 µM
- Potency [6]: > 9.22 µM
- Potency [8]: inactive
- Potency [9]: inactive
